Unmarked numbers belong to inactive results. How the calls were made is not given here.
tested on: HIV-1 nucleocapsid protein NCp7 (binding to TG oligonucleotide); test: HIV Nucleocapsid (AID 346); conditions: HIV-1 NC / fluorescein-TGTGTGTG probe, fluorescence polarization;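 further: potency is for inhibitors that block NC binding and lower polarization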
In short: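 Fluorescence polarization binding of 100 nM HIV-1 NC to 10 nM fluorescein-labelled TG4xF oligonucleotide. Buffer was Hepes pH 7.5 with 250mM NaCl, 1uM ZnCl2, TCEP and 2-mercaptoethanol. Compounds were incubated 1 hr at room temperature before the read.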
Potency means the concentration at half of the fitted maximal effect.

SMILES | Potency
COc1cccc(Cn2c(=O)c(-c3ccccc3)nc3cncnc32)c1 | > 20 µM
COc1ccc(CNc2ncnc3ccc(-c4ccccc4OC)cc23)c(OC)c1 | > 20 µM
Cc1ccccc1-c1ccc2ncnc(NCc3cccnc3)c2c1 | > 20 µM
CCNc1ncc2nc(-c3cccs3)c(=O)n(Cc3cccc(OC)c3)c2n1 | > 4 µM
CN1CCCC2(CCN(C(=O)c3cc(C(F)(F)F)cc(C(F)(F)F)c3)CC2)C1 | > 20 µM
COc1ccc(Oc2ncc3nc(-c4cn(C)c5ccccc45)c(=O)n(CCC#N)c3n2)cc1 | > 20 µM
COCCn1c(=O)c(-c2cccs2)nc2cnc(Nc3ccccc3)nc21 | > 20 µM
O=c1c(-c2cccs2)nc2cncnc2n1Cc1ccc(F)cc1 | > 20 µM
O=C(c1cnccn1)N1CCC2(CC1)CN(Cc1cc(C(F)(F)F)cc(C(F)(F)F)c1)C2 | > 20 µM
N#Cc1cccc(NC(=O)N2CC3(CCN(C(=O)c4ccco4)CC3)C2)c1 | > 20 µM
CS(=O)(=O)N1CCC2(CCN(c3ccccn3)CC2)CC1 | > 20 µM
COc1ccc(Oc2ncc3nc(-c4cccs4)c(=O)n(C)c3n2)cc1 | > 20 µM
Cc1noc(C)c1-c1cncnc1-n1ccnc1 | > 20 µM
O=S(=O)(c1ccccc1)N1CCC2(CCN(c3ccccc3)CC2)CC1 | > 20 µM
COc1cccc(-c2ccc3ncnc(NCc4cccnc4)c3c2)c1 | > 20 µM
O=C(c1ccco1)N1CCC2(CCN(Cc3cc(C(F)(F)F)cc(C(F)(F)F)c3)CC2)CC1 | > 20 µM
CNc1ncncc1-c1ccccc1CN(C)C | > 20 µM
COc1ccc(-n2c(=O)c(-c3ccc(Cl)cc3)nc3cnc(N4CCOCC4)nc32)cc1 | > 20 µM
COc1ccc(CNc2nc(-c3ccoc3)nc3ccccc23)c(OC)c1 | > 20 µM
COCC(=O)N1CCC2(CC1)CN(Cc1ccccc1OC)C2 | > 20 µM

SMILES | Potency
CN1CCN(c2ncc3nc(-c4cccc(C#N)c4)c(=O)n(C[C@H]4CCCO4)c3n2)CC1 | > 20 µM
O=S(=O)(c1ccccc1)N1CCC2(CC1)CN(c1ncccn1)C2 | > 20 µM
COc1ccc(NC(=O)N2CCCC3(CCN(C(=O)c4c(C)noc4C)CC3)C2)cc1 | > 20 µM
COc1ccccc1CNc1ncnc2ccc(-c3ccoc3)cc12 | > 20 µM
O=C(Nc1ccccc1)N1CC[C@@]2(CCCN(C(=O)c3cc(C(F)(F)F)cc(C(F)(F)F)c3)C2)C1 | > 20 µM
COc1ccccc1CNc1ncnc2ccc(-c3ccc4c(c3)OCO4)cc12 | > 20 µM
COCCn1c(=O)c(C)nc2cnc(Nc3ccccc3)nc21 | > 20 µM
CN(C)c1ncnc2ccc(-c3cccnc3)cc12 | > 20 µM
Fc1ccc(Nc2ncncc2-c2ccoc2)cc1 | > 20 µM
CNc1ncncc1-c1ccccc1C | > 20 µM
COCCn1c(=O)c(-c2ccc(Cl)cc2)nc2cnc(Oc3ccc(OC)cc3)nc21 | > 20 µM
Cc1noc(C)c1-c1nc(N2CCOCC2)c2ccccc2n1 | > 20 µM
CN(C)c1ncnc2ccc(-c3ccccc3C#N)cc12 | > 20 µM
COc1ncc2nc(-c3cccs3)c(=O)n(CCc3ccccc3)c2n1 | > 20 µM
O=C(Nc1cccc(F)c1)N1CCCC2(CCN(C(=O)c3cccc(F)c3)CC2)C1 | > 20 µM
CN1CCN(c2ncncc2-c2cccnc2)CC1 | > 20 µM
CS(=O)(=O)Nc1cccc(-c2ccc3ncnc(Nc4ccc(F)cc4)c3c2)c1 | > 20 µM
O=C(c1cnccn1)N1CCC2(CC1)CCN(c1ccncc1)CC2 | > 20 µM
COc1ncc2nc(-c3cccs3)c(=O)n(Cc3cccs3)c2n1 | > 20 µM
COC(=O)N1CCC[C@@]2(CCN(c3ncccn3)C2)C1 | > 20 µM

— PubChem BioAssay (NCATS)
